Records with an inconclusive call do not appear. A call without a number means that no potency is given here. Calls of active or inactive are those of the source. Calls come from the whole dose curve; as a rule, active = well fitted curve in the direction sought with a large enough effect; inconclusive = small, poorly fitted or top-dose-only effect, or another doubt; inactive = no such curve, though single readings can be large or run the other way.

A short description of the assay: Cytometric Cell-Based qHTS for Inhibitors of the mTORC1 Signaling Pathway in MEF (Tsc2-/-, p53-/-) Cells (AID 2660).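 Note: Tsc2 and p53 null MEFs carrying empty vector with compound for 24 h; percent of cells above a phospho-rpS6 to PI ratio cutoff in each well.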 The following applies: mTORC1 pathway cytometry; series mostly up to 38.3 µM. An excerpt:
NIH Molecular Libraries Probe Production Centers Network [MLPCN]
NIH Chemical Genomics Center [NCGC]
Assay Submitter (PI): Blenis, John; Hoffman, Greg; Harvard University
NCGC Assay Overview: The mammalian target of rapamycin (mTOR) is an intracellular serine/threonine kinase Aberrant regulation of mTOR signaling plays a causative role in a number of human diseases, including cancer, benign tumors such as lymphangioleiomyomatosis (LAM) and Tuberous Sclerosis Complex (TSC), and metabolic diseases such as diabetes and obesity. This project aims to identify inhibitors of ribosomal protein S6 (rpS6) phosphorylation. The phosphorylation of rpS6 is a key event downstream of mTOR activation. The assay uses a phospho-specific antibody of phospho-rpS6 to detect inhibitors of mTOR activation. Mutations in the Tsc1 and Tsc2 genes are the underlying genetic lesions responsible for TSC, causing constitutive activation of the mTORC1 pathway and leading to profound effects on cell metabolism. Aberrant metabolism in cancer has recently received significant attention as a target to develop therapeutic agents in the treatment of cancer.1 As Tsc2-/- cells have lost the ability to respond to energy and growth factor deprivation, these cells are unable to properly down regulate cellular biosynthetic processes in response to metabolic stress, and are thus extremely sensitive to glucose deprivation-induced death.2 A central goal of this project is to explore the unique cell survival and metabolic properties of cells with Tsc1 or Tsc2 by screening for compounds that selectively target the Tsc2-/- MEFs by screening both Tsc2-/- and WT MEF cell lines. We hope to better understand these aspects of TSC physiology in order to exploit them for therapeutic benefit.
NCGC Acumen Assay Protocol Summary:
For quantitative high throughput analysis of mTORC1 signaling, we developed a cell-based assay for immuno-fluorescence based detection of rpS6 phosphorylation on the Acumen Explorer that will be used a platform for the primary small molecule screen. Mouse embryonic fibroblasts (MEFs) are cultured in 1536-well plates using DMEM + 10% FBS. Twenty-four hrs after plating, test compounds (solubilized in DMSO) are delivered and incubated with the cells for 24 hrs at 37 degree Celsius. Following the incubation, media with compound is aspirated and the cells are fixed in 4% paraformaldehyde (PFA) containing PBS + 0.2% TX-100. Next, PFA is aspirated, cells are washed two times with PBS plus 0.2% TX-100 and the cells are blocked for 1 hr at room temperature (blocking buffer: LiCOR Blocking Buffer plus 0.2% TX-100). This is followed by aspiration and staining with Alexa-488 conjugated-phospho-rpS6 Ser235/236 antibody for 2 hours at room temperature (Cell Signaling Technology # 4803, 1:50 dilution in blocking buffer). Cells are washed two times with PBS plus 0.2% TX-100, and stained with 10 uM propidium iodide (PI) for 20-25 minutes for cell number measurement (1:500 dilution of Hoescht staining is also added for IN Cell imaging). The plates are scanned on the Acumen Explorer laser scanning instrument (TTP Labtech) using the 488nm laser for simultaneous excitation of the Alexa-488 and PI. The fluorescence emission from the Alexa-488 conjugated rpS6 phospho-235/236 antibody staining is selected using a […] band pass filter. Fluorescence emission from the PI stain is selected using a 575-640 nm band pass filter. The normalized phospho-S6 staining is calculated as the ratio of the integrated Alexa 488 intensity divided by the integrated PI intensity for the single concentration rapamycin control (7.5 nM) and DMSO columns. […] Inhibition of the pathway is defined based on the normalized phospho-S6 intensity in rapamycin treated cells. […]
Consider `C[C@H](N)Cc1cccc(C(F)(F)F)c1`, for which the Potency entry was “inactive”.

Consider `CN1CC[C@@]2(C)c3cc(O)ccc3N(C)C12` (stereo not given in full), for which the Potency result is “inactive”.

As for `C[C@H](N)CN1CCc2ccc(Br)cc21`, the Potency result was “inactive”.

Turning to `Cc1cc([C@@H]2CCCN2C)on1`, the Potency result was “inactive”.

`C[N+]1(C)CCc2cc3c(cc2[C@H]1[C@@H]1OC(=O)c2c1ccc1c2OCO1)OCO3`: the Potency result was “inactive”.

Turning to `COC(=O)N1CCN(C(=O)Cc2ccc(Cl)c(Cl)c2)C(CN2CCCC2)C1` (stereo not given), the Potency entry is “inactive”.

Consider `CCCN(CCC)C1CCc2cccc(O)c2C1` (stereo not given), for which the Potency entry was “inactive”.

Consider `CCOC(=O)c1ncn2c1[C@@H]1CCCN1C(=O)c1cc(OC)ccc1-2`, for which the Potency entry was “inactive”.

Regarding `CCCN(CCC)C1Cc2cc(OC)c(OC)cc2C1`, the Potency entry is “inactive”.

As for `C[N+]1(C)C2CCC1CC(OC(=O)c1c[nH]c3ccccc13)C2` (stereo not given), the Potency entry was “inactive”.

Consider `N#CCCN`, for which the Potency entry is “inactive”.

As to `CC(C)(C)c1cc(C=C(C#N)C#N)cc(C(C)(C)C)c1O`, the Potency entry is “inactive”.

Regarding `CC(C)NP(=O)(NC(C)C)OP(=O)(NC(C)C)NC(C)C`, the Potency result is “inactive”.

On to `COc1cc(CC(C)N)c(OC)cc1I` (stereo not given), for which the Potency entry was “inactive”.

`NC(Cc1ccc(N(CCCl)CCCl)cc1)C(=O)O` (stereo not given): the Potency result was “inactive”.

Consider `CCCN(CCC)CCc1c[nH]c2ccc(C(N)=O)cc12`, for which the Potency result is “inactive”.

For the molecule `COc1ccc2c(c1)c(CCN1CCOCC1)c(C)n2C(=O)c1cccc(Cl)c1Cl`, the Potency entry is “inactive”.

On to `NCC(CP(=O)(O)O)c1ccc(Cl)cc1` (stereo not given), for which the Potency result is “inactive”.

In the case of `C[C@]12Cc3cn4c(nc3C=C1CCC1C2CC[C@@]2(C)[C@H]1CC[C@@]2(O)C#N)nc1ccccc14` (stereo not given in full), the Potency result was “inactive”.

For `COc1ccc2c(c1)[C@@]13CCCC[C@H]1[C@@H](C2)NCC3`, the Potency result is “inactive”.

With `CN(C(=O)Cc1ccc(Cl)c(Cl)c1)C(CN1CCCC1)c1cccc(OCC(=O)O)c1` (stereo not given), the Potency result is “inactive”.

Consider `CCCN(CCC)CCc1ccc(O)c(O)c1`, for which the Potency result is “inactive”.

For `C=CCN1CCC23c4c5ccc(O)c4O[C@H]2C(=O)CC[C@@]3(O)C1C5` (stereo not given in full), the Potency result is “inactive”.

In the case of `CC(=O)c1c(O)c(C)c(O)c(Cc2c(O)c3c(c(C(=O)/C=C/c4ccccc4)c2O)OC(C)(C)C=C3)c1O`, the Potency result is “inactive”.

On to `C[C@H](Cc1ccc2c(c1)OC(C(=O)O)(C(=O)O)O2)NC[C@H](O)c1cccc(Cl)c1`, for which the Potency result is “inactive”.

In the case of `Cc1[nH]c2ccc(O)cc2c1CCN`, the Potency entry is “inactive”.

As to `COc1ccc2[nH]c3c(c2c1)CCNC3`, the Potency result was “inactive”.

For `Cc1sc2ccccc2c1CC1=NCCN1`, the Potency result was “inactive”.

As to `OCc1cnc[nH]1`, the Potency entry was “inactive”.

Consider `CCN(CCCl)Cc1ccccc1Br`, for which the Potency entry was “inactive”.

Turning to `NC(CCCCCP(=O)(O)O)C(=O)O` (stereo not given), the Potency result was “inactive”.

Regarding `CC(Cc1ccc(OCC(=O)O)cc1)NCC(O)c1cccc(Cl)c1` (stereo not given), the Potency result is “inactive”.

On to `NNC(N)=O`, for which the Potency entry was “inactive”.

For the molecule `CN1C2CCC1CC(OC(c1ccccc1)c1ccccc1N)C2` (stereo not given), the Potency result was “inactive”.

On to `C[N+]1(C)CCOC(O)(c2ccc(-c3ccc(C4(O)C[N+](C)(C)CCO4)cc3)cc2)C1` (stereo not given), for which the Potency entry is “inactive”.

For the molecule `NC(N)=NOCC[C@H](N)C(=O)O`, the Potency entry was “inactive”.

In the case of `NC(=O)c1ccc(OCC(O)CN2CC=C(c3ccc(F)cc3)CC2)cc1` (stereo not given), the Potency entry is “inactive”.

For the molecule `C=CCN1CCc2cccc3c2[C@H]1Cc1ccc(O)c(O)c1-3`, the Potency entry is “inactive”.

For the molecule `C=CCN1C[C@@H](C)N([C@H](c2ccc(C(=O)N(CC)CC)cc2)c2cccc(OC)c2)C[C@@H]1C`, the Potency entry was “inactive”.

As for `C/C(O)=C(\C#N)C(=O)Nc1cc(Br)ccc1Br`, the Potency entry is “inactive”.
